Test results as given in PubChem BioAssay AID2253 (Southern Research Specialized Biocontainment Screening …, 2010).
Hit rate of the full screen: of about 2,200 compounds, about 1,300 (59%) were called active. The rule behind the calls is not given here. So high a share suggests a set chosen from earlier hits. Not all results are given here. Measured potencies and affinities stand elsewhere.

Assay: human monocytic cell viability reduction – S. typhimurium screen hits, cytotoxicity control for Salmonella PhoP regulon inhibitors, dose response (AID 2253)
Settings: THP-1 viability, CellTiter-Glo luminescence, 72 h; series mostly up to 50 µM

| Structure (SMILES) | outcome |
| --- | --- |
| COc1ccc(NC(=O)CN2CCCCC2)c([N+](=O)[O-])c1 | inactive |
| CCOc1ccc(N/C=C/C(=O)c2ccc(OC)cc2)c([N+](=O)[O-])c1 | inactive |
| CCCc1nnc(NC(=O)c2cn(CC)c3cc(N4CCN(C)CC4)c(F)cc3c2=O)s1 | inactive |
| Cc1nc(SCC(=O)NC(C)c2ccccc2)c2oc3ccccc3c2n1 (configuration not stated) | inactive |
| CCCn1c(SCC(=O)NCCc2ccccc2)nnc1-c1cccnc1 | inactive |
| Cn1ccnc1C(O)c1ccc(OCc2ccccc2)cc1 (configuration not stated) | inactive |
| CCOC(=O)c1c(N)ssc1=S | inactive |
| O=S1(=O)CC(O)C(Nc2ccccc2Cl)C1 (configuration not stated) | inactive |
| NC(=O)c1c(N)sc2c1CCCCC2 | inactive |
| O=C(Nc1cnn(Cc2ccc(F)cc2)c1)c1cnccn1 | inactive |
| O=C(Nc1cnc2ccccc2c1)N1CCOCC1 | inactive |
| CC(C)(C)n1ncc2c(=O)n(CC(=O)Nc3ccc4c(c3)OCO4)cnc21 | inactive |
| CC(C)n1cc(C(=O)N2CCCC(N3CCN(c4ccc(F)cc4)CC3)C2)cn1 (configuration not stated) | inactive |
| O=[N+]([O-])c1ccc(N2CCN(CCOc3nonc3-c3ccccc3)CC2)c(Cl)c1 | inactive |
| Cc1ccc(-n2nnnc2SCC(=O)Nc2ncc(Cc3ccccc3Cl)s2)cc1 | inactive |
| Cc1ccc(NS(=O)(=O)c2ccc(N3C(=O)CCC3=O)cc2)cc1 | inactive |
| CCC(CC)C(=O)N1c2ccc(F)cc2CCC1C (configuration not stated) | inactive |
| CCOC(=O)N1CCN(C(=O)c2cn(CC)c3cc(N4CCN(C)CC4)c(F)cc3c2=O)CC1 | inactive |
| Nc1[nH]c(=O)ncc1F | inactive |
| O=C(NCCc1cn2ccccc2n1)c1ccccc1F | inactive |
| CC(C)CCn1c(SCC(=O)N2CC(=O)Nc3ccccc32)nc2scc(-c3cccs3)c2c1=O | inactive |
| Cc1nnc(NC(=O)CSc2ncnc3scc(-c4ccccc4)c23)s1 | inactive |
| COc1ccc(/C=N/NC(=O)CC(=O)NCc2cccnc2)cc1 | inactive |
| COC(=O)c1ccc(NC(=S)Nc2ccc3ccccc3c2)cc1 | inactive |

| Structure (SMILES) | outcome |
| --- | --- |
| COC(=O)c1ccccc1Oc1cnc2ccccc2n1 | inactive |
| CC(=O)N1CCN(c2cc3c(cc2F)c(=O)c(C(=O)O)cn3C2CC2)CC1 | inactive |
| CC(=O)c1sc(NC(=O)COc2ccc([N+](=O)[O-])cc2)nc1C | inactive |
| Cn1c(CO)cnc1SCc1ccc([N+](=O)[O-])cc1 | inactive |
| CCOC(=O)CC(=O)CSc1nc2c(c(C)c1C#N)CCC2 | inactive |
| Cc1cc2c(c(=O)n1C)C(Cc1ccccc1)C(C#N)=C(N)O2 (configuration not stated) | inactive |
| O=C1Nc2ccccc2C(O)(C(=O)N2CCCCC2)N1c1ccccc1 (configuration not stated) | inactive |
| O=C1CC(c2ccccc2)n2ncnc2N1 (configuration not stated) | inactive |
| NC1CCN(c2c(F)cc3c(=O)c(C(=O)O)cn(C4CC4)c3c2Cl)C1 (configuration not stated) | inactive |
| Cc1ccc(CCNC(=O)C2CCN(S(=O)(=O)N3CCCC3)CC2)cc1 | inactive |
| Cc1ccc(CCNC(=O)C2CCCN(S(=O)(=O)c3c(C)noc3C)C2)cc1 (configuration not stated) | inactive |
| O=C(CSc1nccc(=O)[nH]1)N1c2ccccc2CCc2ccccc21 | inactive |
| CCN(CCO)Cc1csc2ccccc12 | inactive |
| Cc1nc2ccccn2c1C(=O)N/N=C/c1ccccc1[N+](=O)[O-] | inactive |
| Cc1cc(C(=O)N/N=C/c2cccc([N+](=O)[O-])c2O)n[nH]1 | inactive |
| O=C(N/N=C/c1cccn1-c1ccc([N+](=O)[O-])cc1)C(O)c1ccccc1 (configuration not stated) | inactive |
| Cc1cc(C(=O)N/N=C/C=C/c2ccc3c(c2)OCO3)n[nH]1 | inactive |
| CC1(C)CC2CC(C)(CN2C(=O)COC(=O)c2n[nH]c(=O)c3ccccc23)C1 (configuration not stated) | inactive |
| CCOC(=O)c1sc2nccc(N(C)C)c2c1N=CNOCc1c(F)cccc1Cl | inactive |
| O=C(CCCNS(=O)(=O)c1ccccc1)NCc1ccco1 | inactive |
| O=C(Cn1cnc2ccccc2c1=O)NCc1ccco1 | inactive |
| O=C1CSC(=S)N1c1ccc(F)cc1 | inactive |
| COc1ccc(OC)c(C(=O)C2COC(=O)C2)c1 (configuration not stated) | inactive |
| Cc1cc2ncn(CC(O)COc3cccc(C(=O)O)c3)c2cc1C (configuration not stated) | inactive |

| Structure (SMILES) | outcome |
| --- | --- |
| COc1ccc(C2C(C(=O)c3cccs3)=C(O)C(=O)N2c2nnc(C)s2)cc1OC (configuration not stated) | inactive |
| Clc1ccccc1OCCn1ccnc1 | inactive |
| Brc1ccc(OCCn2ccnc2)cc1 | inactive |
| COc1ccc2c(c1)cc1n2CCN2CCCN=C12 | inactive |
| CCn1cc(C(=O)NCc2ccncc2)c(=O)c2cc(F)c(N3CCN(C(=O)c4ccco4)CC3)cc21 | inactive |
| O=C(CCCOc1ccccc1)N1CCCc2ccccc21 | inactive |
| C(=N\N1CCN(Cc2ccccc2)CC1)/c1cccnc1 | inactive |
| O=C1CC(N2CCN(Cc3ccccc3)CC2)C(=O)N1c1ccccc1 (configuration not stated) | inactive |
| CC(C)(C)c1ccc(-c2n[nH]c(=S)n2/N=C/c2ccncc2)cc1 | inactive |
| O=C(CCN1CCc2ccccc2C1)Nc1ccccc1F | inactive |
| CCn1nnc(-c2ccccc2NC(=O)c2ccc(-n3cnnn3)cc2)n1 | inactive |
| N#Cc1nc(-c2cccs2)oc1NCCCN1CCOCC1 | inactive |
| CCOc1ccc(/C(O)=C2\C(=O)C(=O)N(CCN(C)C)C2c2cccc(OC)c2OC)cc1Cl (configuration not stated) | inactive |
| O=C(CCn1nnc(-c2cccs2)n1)NCc1ccccc1Cl | inactive |
| COc1ccc(C(=O)COc2nc(C)cc(C)c2C#N)cc1 | inactive |
| CCc1nc2cc(Cl)c(Cl)cc2[nH]1 | inactive |
| CC(=O)Nc1c(O)nc(SCC(=O)N2CCN(c3ccc(F)cc3)CC2)[nH]c1=O | inactive |
| O=C(NCCCN1CCCC1=O)c1ccc(Cl)c(NS(=O)(=O)c2ccc(F)cc2)c1 | inactive |
| CC(C)(C)NC(=O)CSc1nnc(-c2ccncc2)o1 | inactive |
| CC(=O)NCCOc1c(C)cc(S(N)(=O)=O)cc1C | inactive |
| Cn1cccc1CC(=O)N/N=C/C(Cl)=C/c1ccccc1 | inactive |
| CC1(C)CC(=O)c2c(nc3ccccc3c2N)C1 | inactive |
| Cc1cc(C(=O)N2CCN(C/C=C/c3ccccc3)CC2)no1 | inactive |
| CC(CCc1ccccc1)NC(=O)c1ccccc1 (configuration not stated) | inactive |

| Structure (SMILES) | outcome |
| --- | --- |
| COCc1cc(C)nc(N2CCc3ccccc32)c1C#N | inactive |
| COc1ccc(-c2cnn3c(N)c(S(=O)(=O)C(C)(C)C)cnc23)cc1 | inactive |
| Brc1ccc(NC2=Nc3ccccc3CC2)cc1 | inactive |
| COc1cc(C2NC(=O)NC(c3ccccc3)=C2C(C)=O)ccc1OCC(=O)O (configuration not stated) | inactive |
| COc1ccc(S(=O)(=O)n2nc(OC(=O)c3cccs3)cc2N)cc1 | inactive |
| Nc1cc(N)nc(SCC(=O)Nc2ccc3c(c2)OCCCO3)n1 | inactive |
| Cc1ccc2cc(C(=O)O)c(C)nc2c1 | inactive |
| Cc1cc([N+](=O)[O-])cc2ncccc12 | inactive |
| O=C(NCc1cccnc1)c1ccc(Cl)cc1[N+](=O)[O-] | inactive |
| CCOc1cc(C2C(C(=O)OC)=C(C)N=C3SCCC(=O)N32)ccc1OC(C)=O (configuration not stated) | inactive |
| COc1ccc(Oc2coc3cc(OC(=O)c4cccs4)ccc3c2=O)cc1 | inactive |
| Cc1cc(C)nc(N(C#N)C(C)C(=O)N(C)C)n1 (configuration not stated) | inactive |
| Cc1cccnc1N(C(=O)Nc1ccccc1)C1=NCC(C)(C)S1 | inactive |
| O=C(NC(=Nc1ccccc1)N1CCOCC1)Nc1ccccc1 | inactive |
| OC(COCc1cccs1)CN1CCN(c2ccccn2)CC1 (configuration not stated) | inactive |
| CCCCOC(=O)CCNc1n[nH]c(=O)[nH]c1=O | inactive |
| Clc1ccc(CNCc2cccs2)cc1Cl | inactive |
| O=C(Cc1cn2ccsc2n1)Nc1ccccc1Oc1ccccc1 | inactive |
| Cc1ccc(S(=O)(=O)NCCC(=O)OCn2nnc3ccccc3c2=O)cc1 | inactive |
| CN(C(=O)/C=C/c1ccccc1)C1CCS(=O)(=O)C1 (configuration not stated) | inactive |
| CNC(=O)c1ccc(-c2ccc(F)cc2)s1 | inactive |
| CCCSc1nc(N2CCCC2)c2c(c1C#N)CC(C)(C)OC2 | inactive |
| C=CCNC(=O)c1ccc(N(C)S(=O)(=O)c2ccc(OC)cc2)cc1 | inactive |
| CC1CN(C(=O)CCc2ccccc2)C(C)CN1C(=O)CCc1ccccc1 (configuration not stated) | inactive |

| Structure (SMILES) | outcome |
| --- | --- |
| O=C(c1ccc(Cl)cc1Cl)C1(n2cncn2)Oc2ccccc2C1O (configuration not stated) | inactive |
| Cc1ccc(C(=O)NCc2ccc(Cl)cc2)o1 | inactive |
| O=[N+]([O-])c1ccc(-c2ccn[nH]2)o1 | inactive |
| CN(c1ccccc1)S(=O)(=O)c1ccc(C(=O)Nc2nnc(-c3ccc(F)cc3)o2)cc1 | inactive |
| COc1cccc(OC)c1C(=O)NC(=S)Nc1cc(-c2nc3ccccc3[nH]2)ccc1Cl | inactive |
| COC(=O)c1c(C(=O)OC)c(-c2cccc(C)c2)n2c1CS(=O)(=O)C2 | inactive |
| CCn1cc(C(C)(C)C)c(C#N)c1NC(C)=O | inactive |
| O=C(Cn1cnc2scc(-c3ccccc3)c2c1=O)N1CCOCC1 | inactive |
| C=CC1=C(C(=O)O)N2C(=O)[C@@H](NC(=O)/C(=N/OCC(=O)O)c3csc(N)n3)[C@H]2SC1 | inactive |
| CC(C)(C)c1n[nH]c(=S)n(/N=C/c2cccs2)c1=O | inactive |
| Cc1ccsc1/C=N/NC(=O)Cn1cnc2ccccc21 | inactive |
| C=CCSC1=Nc2sccc2C2=NC(=O)CN12 | inactive |
| O=C(CN1CCCCC1)Nc1cccc2c1OCO2 | inactive |
| NC(=O)c1oc2ccccc2c1NC(=O)CN1CCCCC1 | inactive |
| O=c1[nH]c2cc3c(cc2cc1CN(CCc1ccccc1)Cc1nnnn1CC1CCCO1)OCO3 (configuration not stated) | inactive |
| CC(C)CNC(=S)NC1CCCC1 | inactive |
| O=C(CN1CCC(NC(=O)c2cccc(F)c2)CC1)NCc1ccccc1F | inactive |
| Cn1c(SCC(=O)NC(=O)c2cccc([N+](=O)[O-])c2)nnc1-c1ccc(F)cc1 | inactive |
| CN(C)CCNC(=O)c1ccc(COCC(F)(F)F)cc1 | inactive |
| Cc1cc([N+](=O)[O-])ccc1NC(=O)Cc1ccc(F)cc1 | inactive |
| COc1ccc(/C=C/C(=O)O)cc1COc1cccc(C)c1 | inactive |
